This is one part of a sample in which hits are shown more often than they occur.
HIV RNase H inh-1: HIV-1 RT RNase H inhibitors, primary screen, biochemical, fluorescence. RT-RNase H RNA/DNA duplex cleavage. inhibition, % at 10 µM. 1.9% of 65,000 active; in the data active = inhibition above about 50%
RmlC RmlD mix: RmlC and RmlD coupled enzyme inhibitors, primary screen, biochemical, 384-well, compound mixtures, retest | RmlC/RmlD coupled enzyme inhibition, 384-well mixture HTS | inhibition, % at 5.5 µM | 0.39% of 110,000 active; in the data active = inhibition above about 30%, passing the limit was not always enough; inconclusive = no clear call, values can overlap the other calls
HIV RNase H inh-2: HIV-1 RT RNase H inhibitors, retest, confirmation, biochemical; shares compounds with HIV RNase H inh-1; Recombinant RT RNase H, fluorescent RNA/DNA duplex cleavage; inhibition, % at 10 µM; 39% of 1,000 active; AID 651, 2007; in the data active = inhibition above about 48%; inconclusive = no clear call, values can overlap the other calls
The depositor's hits bear a star; u = inconclusive; x = no result shown.

SMILES	HIV RNase H inh-1	RmlC RmlD mix	HIV RNase H inh-2
O=C(NC(=S)NCC1COc2ccccc2O1)c1ccccc1 (stereo unspecified)	x	15	x
O=C(Nc1ccc(N2CCOCC2)cc1)c1ccncc1	x	14	x
O=C(Nc1ccccc1)C1=C[C@H](C2CC2)C[C@H](OCCCCO)O1	x	-10	x
O=C(CSc1nnnn1-c1ccccc1)Nc1nsc(-c2ccc(Cl)cc2)n1	65*	6	58*
CCC(=O)N1CCc2cc(Br)cc(S(=O)(=O)NCC3CCCO3)c21 (stereo unspecified)	-104	-3	x
CCOC(=O)N1CCN(C(=O)CNC(=O)c2nn(-c3ccc(OC)cc3)c(=O)c3ccccc23)CC1	x	12	x
CCOc1ccc(S(=O)(=O)Nc2cc(Sc3ncn[nH]3)c3oc(=O)sc3c2)cc1	88*	-15	38*
O=S(=O)(Nc1ccc2nc(-c3ccc(Br)o3)[nH]c2c1)c1ccccc1	45	17	x
COc1ccccc1OCCn1c(C(C)O)nc2ccccc21 (stereo unspecified)	65*	-16	42
CCCC(=O)Nc1ccc(N2CCN(CC)CC2)c(Cl)c1	81*	6	7
COCCn1c(SCc2c(F)cccc2Cl)nc2c1c(=O)[nH]c(=O)n2C	57*	-16	4
Cc1cc(Nc2ccccc2)c2c([N+](=O)[O-])cc(C)c(C)c2n1	x	2	x
COc1ccc(OC)c(S(=O)(=O)Nc2ccc(O)c3ccccc23)c1	83*	-11	u
CCOC(=O)CCc1c(C)nc(SCCCn2c(=O)[nH]c3ccccc32)c(C#N)c1C	86*	6	20
CN(C)c1ccc(NC(=O)CSc2nc3c(c(=O)[nH]2)CCCC3)cc1	-2	21	x
CCCCOc1c(Cl)cc(CNC(C)(C)CO)cc1OCC	1	-15	x
Cc1cccc(-c2nsc(SCC(=O)Nc3nccs3)n2)c1	82*	0	74*
COc1ccc(N2CSC3=C(C#N)C(c4ccc(OC)c(OC)c4)CC(=O)N3C2)c(OC)c1 (stereo unspecified)	82*	13	67*
C=CCOC(=O)C1=C(C)NC(SCC(=O)N(CC)CC)=C(C#N)C1c1ccccc1 (stereo unspecified)	6	x	x
COc1ccc(C2C(C#N)=C(N)SC(N)=C2C#N)cc1OC	30	10	x
COc1ccc(S(=O)(=O)N2Cc3ccccc3CC2C(=O)N2CCOCC2)cc1 (stereo unspecified)	-6	5	x
COc1ccc(S(=O)(=O)NCC(c2cccnc2)N2CCN(c3ccc(F)cc3)CC2)cc1C (stereo unspecified)	-5	-11	x
CCOC(=O)N1CCN(S(=O)(=O)c2ccc3c(c2)CCN3C(=O)CC)CC1	-2	-13	x
COc1ccc(-c2cc(C(=O)O)c3c(C)nn(-c4ccccn4)c3n2)cc1	x	28	x
COc1ccc(OC)c2[nH]c(C(=O)O)cc12	x	-15	x
SMILES	HIV RNase H inh-1	RmlC RmlD mix	HIV RNase H inh-2
COc1ccc(C(=O)Nc2oc(-c3ccccc3)c(-c3ccccc3)c2C#N)cc1	x	-18	x
CC1(C)Cc2c(c(N3CCOCC3)nc3sc(C(=O)N4CCCCC4)c(N)c23)CO1	72*	-40	41
Cc1ccccc1Nc1nnc(SCC(=O)NC(=O)NCc2ccco2)s1	67*	x	20
Cc1nc(-c2cccc(S(=O)(=O)N3CC(C)OC(C)C3)c2)cs1 (stereo unspecified)	-11	5	x
CCC1CC2(C)NC(=O)c3c(sc4c3CC(C)(C)OC4)N2C1=O (stereo unspecified)	79*	x	60*
COc1ccc(-n2nnnc2S(=O)(=O)Cc2ccc(C(=O)O)cc2)cc1	63*	-25	x
O=C(NCc1cccnc1)c1noc2c1CCCC2	-4	7	x
Cc1cccn2c(=O)c3cc(C(=O)NCc4ccco4)c(=N)n(CCOCCO)c3nc12	-28	17	x
CC(C)Oc1ccc(CSc2nnc3n(C)c(=O)c4c5c(sc4n23)CCCC5)cc1	9	-10	x
COC(=O)Nc1ccc(S(=O)(=O)N(C)C)cc1	-4	6	x
Cc1nc2ccc(NC(=O)c3cccs3)cc2c(=O)n1Cc1ccc(Cl)cc1	x	-19	x
Cc1ccc2c(c1)c1ncnc(N3CCC4(CC3)OCCO4)c1n2C	-15	-28	x
CN1CCc2c(sc3c2C(=O)NC(c2cccc(OC(=O)c4cccs4)c2)N3)C1 (stereo unspecified)	-33	x	x
CCOC(=O)c1c(C)[nH]c(C(=O)CSc2nnc(CC(C)c3ccccc3)o2)c1C (stereo unspecified)	72*	-4	u
O=C(Nc1ccc(N2CCOCC2)cc1)c1ccc2nc(-c3ccco3)c(-c3ccco3)nc2c1	91*	0	63*
Cc1ccc(-n2c(-c3cccc(C)c3)n[nH]c2=S)cc1	x	-4	x
O=C(Cn1cnc2c(nnn2Cc2ccc(Cl)cc2)c1=O)c1ccccc1	x	12	x
CCNC(=O)NC(=O)CSc1ccc(NC(C)=O)cc1	-1	6	x
Cn1c(CNc2ccccc2)nc2ccccc21	-2	13	x
Cc1csc(SCc2ccc(C(=O)O)cc2)n1	x	-8	x
Cc1cccn2cc(-c3ccc(NC(=O)Cc4ccccc4)cc3)nc12	x	7	x
COc1ccc(CNC(=O)OCCN2CCN(S(=O)(=O)c3ccc(C)cc3)CCC2=O)cc1	x	7	x
COc1ccc(Cn2nnnc2C(c2cc3cccc(C)c3[nH]c2=O)N2CCOCC2)cc1 (stereo unspecified)	54*	5	4
COc1ccc(-c2nsc(SCC(=O)Nc3cc(C)on3)n2)cc1	84*	6	61*
CCOC(=O)c1sc(NC(=O)CSc2nc3c(cc2C#N)CCCCCC3)c(C#N)c1C	73*	16	u
SMILES	HIV RNase H inh-1	RmlC RmlD mix	HIV RNase H inh-2
CCCCCC(=O)N(O)C1CC(=O)N(c2ccccc2)C1=O (stereo unspecified)	16	6	x
CCOC(=O)N1CCC(N2Cc3cccc(C(=O)NCc4ccc(OC)cc4)c3C2=O)CC1	73*	x	44
CCN(CC)CCOC(=O)C1(C2CCCCC2)CCCCC1	-7	4	x
C/C(Cl)=C/Cn1c(SCc2ccc(Cl)cc2)nc2c1c(=O)[nH]c(=O)n2C	35	2	x
O=C1CCCC2=C1C(c1ccc3c(c1)OCO3)c1c([nH]n(-c3ccccc3)c1=O)N2 (stereo unspecified)	19	-4	x
CC(C)c1nc(N2CCN(C(=O)c3ccccc3)CC2)c(C#N)c2c1COC(C)(C)C2	-13	-19	x
CN(C)CCOC(c1ccccc1)c1ccccc1 (tested in a mixture with another compound)	0	-12	x
CCc1ccc(N(C(=O)c2csnn2)C(C(=O)NCc2ccccc2)c2ccco2)cc1 (stereo unspecified)	x	13	x
CCCCP(=O)(O)CCC(=O)O	-5	-12	x
Cc1oncc1C(=S)Nc1ccccc1	74*	-13	25
CCCn1c(=O)c(C(=O)NCc2cccnc2)c(O)c2ccccc21	-44	-8	x
CCCCc1cc(=O)oc2cc(C)cc(OCC(=O)O)c12	-2	25	x
Cc1cccc(NC(=O)c2cc(NC(=O)c3ccco3)ccc2N2CCCCC2)c1	73*	21	u
C=CCn1c(SCC(=O)NCc2ccco2)nc2sc3c(c2c1=O)CCCC3	x	-13	x
COc1cccc(/C=N/NC(=O)C(=O)NCc2ccco2)c1O	x	-1	x
c1ccc(CSc2ncn(-c3ccccc3)n2)cc1	-34	-1	x
Cc1coc2c(C)c3oc(=O)c4c(c3cc12)CCCC4	-7	-61	x
N#Cc1cnn2c(-c3ccccc3)ccnc12	x	17	x
O=C(c1ccc2c(c1)OCCO2)C1CCN(C(=O)c2ccc(F)cc2)CC1	-14	-12	x
Cc1cccc2cc(CN(Cc3nnnn3Cc3ccco3)C3CCCC3)c3nnnn3c12	-5	-13	x
O=c1c(Cc2ccc(F)cc2)c(O)ccn1C1CCCCC1	x	3	x
Cc1ccn2cc(C(=O)Nc3ccccc3N3CCOCC3)nc2c1	-7	10	x
COc1ccc(N2CCN(C(=O)CCn3nnc4ccccc43)CC2)cc1	-1	0	x
